Compound activity: PubChem BioAssay, National Center for Advancing Translational Sciences (NCATS)
Most compounds without a hit are left out; they make up all but 17% or so of the library.
S2 tox = viability counter-screen for ATXN expression inhibitors; actives 0.49% (n = 400,000); Potency, µM (highest dose often 56.7 µM), most hits filed as cytotoxic; S2 cells (HEK-293 line with an ATXN2-luciferase reporter) viability, CellTiter-Fluor protease fluorescence, 24 h; further: nearly all actives have a fitted effect of over 40% in size
TGFb inhibitor = inhibitors of TGF-b signaling. HepG2 CAGA-GFP TGF-b/SMAD3 reporter, GFP fluorescence, 18 h; TGF-beta stimulated, 500 pg/mL final. Potency, µM (doses to about 46.1 µM), for the others: top-dose activity, negative = inhibition, usual class: inhibitors. actives 1.2% (n = 410,000). AID 588855; further: on the % scale 0 is the no-effect control and ±100 the full control effect; nearly all actives have a fitted effect of over 65% in size
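HEPG2 CAGA-GFP, 1000 cells/well; 2 h settle, 37 C; cpd via pin tool; TGF-b 500 pg/mL final; 18 h, 37 C; GFP imaging ex488/em500-530; %Activity normalised to -TGF-b and +DMSO controls; CRC fit, curve class.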
DT40 TDP1 no CPT = qHTS for Inhibitors of human tyrosyl-DNA phosphodiesterase 1 (TDP1): qHTS in cells in absence of CPT; DT40 Tdp1-/- hTDP1 cells, no CPT, ATP luminescence, 48 h; AID 686978, 2013; actives 15% (n = 420,000); Potency, µM (series often up to 46.2 µM), for inactives: top-dose activity change, negative = growth inhibition, usual class: inhibitors; further: on the % scale 0 is the no-effect control and ±100 the full control effect; nearly all actives have a fitted effect of over 55% in size
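Chicken DT40 Tdp1-/- cells complemented with human TDP1, screened without camptothecin (DMSO vehicle only), 400 cells/well. Compounds pin-transferred, cells incubated at 37 °C for at least 48 hr. Growth read as ATP-dependent luminescence (CellTiter-Glo, 30 min at RT).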
HepG2 viability = counter-screen for TGF-b inhibitors: cytotoxicity in HepG2 cells; Potency, µM (top dose mostly 46.1 µM), inactives show at the highest dose activity change, negative = cytotoxicity, hits mostly cytotoxic; actives 0.76% (n = 410,000); HepG2 CAGA-GFP viability, ATP luminescence, 18 h
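CellTiter-Glo luminescence gave cytotoxicity after 18 hours at 37 degrees C. The cells were HepG2 CAGA-GFP in 1% FBS DMEM, stimulated with 500 pg/mL TGF-beta after compound addition. %Activity was normalised to no-cell wells (complete cell-killing) and DMSO (no toxicity), and curves were fitted and classified.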
TDP1 cell CPT = DT40-hTDP1 cell growth loss with CPT; chicken DT40 Tdp1-/-;hTDP1 cells + 20 nM CPT, ATP luminescence, 48 h; Potency, µM (doses to about 46.2 µM), without a hit: at the top dose activity change, negative = growth inhibition, hits mostly inhibitors; actives 12% (n = 420,000); AID 686979; further: on the % scale 0 is the no-effect control and ±100 the full control effect; nearly all actives have a fitted effect of over 55% in size
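Cell growth measured by CellTiter-Glo luminescence after a minimum 48 h, 37 C compound exposure with 20 nM CPT in Tdp1-knockout DT40 cells stably expressing hTDP1, seeded 400/well; qHTS titration format.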
ATXN2 expr inh = inhibitors of ATXN2 expression; HEK-293 ATXN2-luciferase reporter, luminescence, 24 h; Potency, µM (series often up to 57 µM), for the others: at the highest dose activity change, negative = inhibition, actives largely listed as inhibitors; actives 0.72% (n = 360,000); further: on the % scale 0 is the no-effect control and ±100 the full control effect; nearly all actives have a fitted effect of over 55% in size
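qHTS (up to 57 uM final) was run with 24 h compound exposure of reporter cells at 37 °C. Each well was multiplexed: SteadyGlo luminescence measured ATXN2-luciferase expression after a fluorogenic Gly-Phe-AFC viability readout (25 uM final).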
Numbers without * were called inactive; i = inactive; ? = inconclusive; nt = no result shown. The call rests on the fitted dose curve; in most records, active means well fitted curve in the direction sought with a large enough effect; inconclusive means small, poorly fitted or top-dose-only effect, or another doubt; inactive means no such curve, though single readings can be large; an effect the other way counts as inactive or inconclusive. Potency means the concentration at half of the fitted maximal effect.

SMILES	S2 tox	TGFb inhibitor	DT40 TDP1 no CPT	HepG2 viability	TDP1 cell CPT	ATXN2 expr inh
CCOC(=O)CC1(NC(=O)c2cc(COc3c(F)cccc3F)on2)CCCCC1	i	-21%	8.2µM*	-21%	12µM*	nt
CCN(Cc1ccccc1)S(=O)(=O)c1ccc(S(=O)(=O)N2CCN(C)CC2)cc1	i	0%	-14%	-1%	-29%	4%
CCN(C(=O)Cn1c(=O)oc2ccccc21)c1c(N)n(Cc2ccccc2)c(=O)[nH]c1=O	i	12%	-1%	8%	5%	nt
CN(NC(=O)c1ccc(Cl)cc1)c1nc(-c2ccccc2)nnc1C(F)(F)F	i	?	15µM*	-67%	21µM*	-6%
COc1cccc(C(NC(C)=O)c2nc(-c3cccc(NC(C)=O)c3)cs2)c1 (centres undefined)	i	21%	10%	5%	-26%	15%
COc1ccccc1NC(=O)CCCN1C(=O)C(c2ccccc2)Oc2cccnc21 (centres undefined)	i	3%	?	-6%	16µM*	nt
COc1ccc2cc(C(N)=O)c(=Nc3ccc(C)cc3)oc2c1	i	0%	8.2µM*	-20%	-17%	17%
Cc1cc(C)c2[nH]c(=O)c(CN(CC3CCCO3)C(=O)c3cnccn3)cc2c1 (centres undefined)	i	16%	-27%	1%	0%	-2%
Cc1nc2ccc(NS(=O)(=O)c3ccccc3F)cc2s1	i	?	?	-9%	?	nt
CCCCn1nnnc1C(c1cc2ccccc2o1)N1CCN(C(=O)OCC)CC1 (centres undefined)	i	nt	?	nt	?	11%
C[C@H]1CN([C@@H](C)CO)C(=O)CCCn2cc(nn2)CO[C@@H]1CN(C)C(=O)Nc1ccccc1C(F)(F)F	i	12%	-21%	0%	5%	1%
Cc1ccnc(SCC(=O)N2CCCc3ccccc32)n1	?	9%	1%	-5%	-3%	-19%
Cc1cnc2c3c(cc(Cl)c2c1)-c1ccccc1S(=O)(=O)N3	nt	4µM*	nt	-85%	nt	nt
O=C(O)c1cccc(NC(=O)C23CC4CC(C2)CC(n2cnc(Cl)n2)(C4)C3)c1	i	0%	9%	10%	10%	-13%
O=C(CN1CCN(c2ccccn2)CC1)N(c1ccccc1)c1ccc2ccccc2c1	?	?	18µM*	-47%	16µM*	-15%
CC(=O)c1cccc(NC(=O)CCCN2C(=O)COc3ccc(C)cc32)c1	nt	nt	?	-23%	18µM*	nt
COc1ccc(NC(=O)CSc2nnc(-c3cccs3)o2)cc1	nt	17%	-3%	-1%	-10%	nt
CC(=O)OCC(=O)Nc1ccc(Br)c(C)c1	i	16µM*	2%	-42%	-1%	-2%
O=C(O)C1=CC(O)C(O)[C@H](O)C1 (some centres undefined)	nt	nt	nt	nt	nt	1%
CCN(CC(=O)Nc1c(F)cccc1F)C(=O)C1Cc2ccccc2CN1S(=O)(=O)CC (centres undefined)	?	-15%	-25%	-16%	6%	-8%
COc1ccc(C(C#N)=C2C=CC(=NO)C=C2)cc1	?	?	10µM*	i	5.2µM*	56%
Cc1ccc(C)c(-n2cc(-c3ccccc3)nc2SCC(=O)Nc2ccccc2)c1	i	?	18µM*	-19%	?	-13%
CCCn1c(N)c(C(=O)CN(C)CC(=O)Nc2cc(C)ccc2C)c(=O)[nH]c1=O	i	10%	13µM*	-8%	13µM*	-31%
CC1(C)CC(=O)C2=C(C1)NC(Nc1nc3ccccc3o1)=NC2c1ccccc1 (centres undefined)	nt	8%	2.8µM*	6%	2.8µM*	nt
Cc1cc(=O)n(C)c(=O)n1CCCCCN1CCCC1	i	?	-7%	-3%	-10%	1%
SMILES	S2 tox	TGFb inhibitor	DT40 TDP1 no CPT	HepG2 viability	TDP1 cell CPT	ATXN2 expr inh
Cc1ccc(C)c(-n2c(-c3csc(C)c3C)n[nH]c2=S)c1	i	-21%	-9%	-29%	3%	1%
O=S(=O)(c1ccc(F)cc1)N1CCN(c2nc(-c3cccc(Br)c3)nc3ccccc23)CC1	nt	0%	nt	-35%	nt	nt
CSCCC(=O)Nc1nc(-c2ccccn2)cs1	i	?	?	-32%	16µM*	-18%
O=C(NC(=S)NC12CC3CC(CC(C3)C1)C2)c1ccc(F)cc1	i	-2%	23µM*	-23%	?	23%
Cn1c(=O)c2c(nc(/C=C/c3cccc(Cl)c3)n2C)n(C)c1=O	i	1%	-2%	0%	0%	-6%
CCCCn1c(SCC(=O)N2CCN(c3ccccc3)CC2)nc2ccsc2c1=O	i	?	?	-8%	12µM*	?
Cc1nc2cccnc2n1-c1cccc(C(=O)NCCc2ccc(Cl)cc2)c1	nt	0%	18µM*	-22%	?	nt
CSC[C@H]1CN(Cc2cccnc2)C(=O)[C@@H]1CC(=O)Nc1ccc(Br)cc1	i	13%	?	-2%	-29%	13%
Cn1ccc2ccc(C3=CC(=O)C[C@H](c4ccc(F)cc4)C3)cc21	i	-1%	18µM*	-11%	7.3µM*	13%
OC(COc1ccc2cc(Br)ccc2c1)CN1CCOCC1 (centres undefined)	i	1%	?	-28%	18µM*	12%
O=C(CSc1ncc(-c2ccccc2)n1C1CCCC1)N1CCc2ccccc21	?	?	21µM*	-27%	23µM*	?
O=C(Nc1cccc(-c2nc3ccccc3[nH]2)c1)c1ccccc1F	nt	1%	?	-26%	?	nt
Cc1cc(SCC(=O)NCC(c2cccs2)N2CCOCC2)c(C)cc1Br (centres undefined)	i	-36%	18µM*	-2%	?	-20%
O=C(COC(=O)c1ccccc1NC(=O)c1ccccc1)c1cccc([N+](=O)[O-])c1	i	0%	0%	-1%	-5%	4%
Cc1cccc(C)c1NC(=O)CN(C)S(=O)(=O)c1ccc2[nH]c3c(c2c1)CCCC3	?	?	21µM*	-28%	?	?
